Structures are written as SMILES. About 83,000 compounds went through this panel and 20% of them were active in at least one assay; those are over-represented in the sample as a whole.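 Compound tested at a single concentration for 48 hours in 96-well plates; a percent growth value below 10 was scored as active.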 Unmarked numbers belong to inactive results. The source made the active and inactive calls.

The test system of this test is HL-60(TB) leukemia. The test is described as follows: NCI-60 one-dose screen, 48 h (100 = growth as untreated, 0 = no growth, -100 = all killed). Conditions: 10 µM unless noted.

`Cc1nc2sc(C(=O)Nc3ccccc3)c(N)c2cc1C(=O)/C=C/c1ccccc1`: the growth was 3.44% (active).
The same measure for `O=C(Nc1ncc(Cc2cc(C(F)(F)F)ccc2Cl)s1)C(=S)N1CCOCC1`: 98.1%.
On to `Cc1ccc(S(=O)(=O)NCCCNc2cc(-c3cn(C(C)(C)C)nc3-c3cccc(O)c3)ccn2)cc1`, for which the growth was 66.6%.
As for `Cc1ccc(S(=O)(=O)NCCNc2nccc(-c3c(-c4ccc(O)cc4)nc4sccn34)n2)cc1`, the figure is 155%; as for `C=C1CCC2C3(C)COC(c4ccc(NC(C)=O)cc4)OC3CCC2(C)C1C/C=C1/C(=O)OCC1O` (stereo not given), 32.8%.
The same measure for `NC(=NCCCOc1ccc(F)cc1)Nc1ccc(I)cc1`: 72.6%; for `O=c1[nH]c(-c2cn(-c3ccc(Cl)cc3)nn2)nc2ccccc12`: 100%.
As for `O=c1c(-c2nc3ccccc3[nH]2)cc2ccccc2n1Cc1cn(Cc2ccccc2Cl)nn1`, the figure is 67.4%.
On to `COc1cccc(C2CC(=O)Nc3cc4c(cc32)CCC4)c1OC` (stereo not given), for which the growth was 10.4%.
Consider `COc1cc2c(cc1OC)-c1ccc3cc4c(cc3c1N(CCN(C)C)C2)OCO4`, for which the growth was -33.9% (active).
The same measure for `COc1ccc(-c2c(N)n[nH]c2-c2ccc(Cl)cc2O)cc1OC`: 91.9%.
For `C=C(C=O)C1CCC2(C(=O)O)CCC3(C)C(CCC4C5(C)CCC(O)C(C)(C)C5CCC43C)C12` (stereo not given), the growth is 6.38% (active).
As for `Cc1cc(C)c2nc3nc(C)cc(C)c3c(N)c2c1`, the figure is 45.8%; as for `COc1ccc(-c2nn(-c3cccc(NC(=O)c4ccc(N5CCOCC5)c(C(F)(F)F)c4)c3)cc2-c2ccncc2)cc1Cl`, 38.1%.
The same measure for `CN(Cc1cccc(C(F)(F)F)c1)C(=O)[C@@H](CC(=O)N1CCC(N2CCCCC2)CC1)N1C(=O)[C@@H](N2C(=O)OC[C@@H]2c2ccccc2)[C@H]1/C=C/c1ccccc1`: 70.1%; for `CNCCCOc1c(Br)cc(CCNC(=O)/C(Cc2ccc(OC)c(Br)c2)=N/O)cc1Br`: 21.3%.
The same measure for `C=C[C@]1(C)C=C2CC[C@@H]3C(C)(C)C(=O)CC[C@@]3(C)[C@@H]2CC1`: 101%; for `CC1(c2ccccc2Cl)NC(=O)NC1=O` (stereo not given): 87.8%; for `c1ccc2[nH]c(-c3cc(-c4ccc5c(c4)OCO5)n[nH]3)nc2c1`: 13.3%.
As for `Cc1ccc(NC(=O)Cc2ccc(/C=C/C(=O)c3ncc[nH]3)cc2)cc1`, the growth is 27.5%.
With `O=C(O)c1ccc(-n2cc(CNc3ccc(C(F)(F)F)cc3)c(-c3ccccc3)n2)cc1`, the growth was 89.2%.
The same measure for `CCCCCCCCOC(=O)C(C)OC(=O)OCCOCCOC(=O)OC(C)C(=O)OCCCCCCCC` (stereo not given): 108%.
Consider `COCCCNS(=O)(=O)c1ncnc2nc[nH]c12`, for which the growth is 82.2%.
In the case of `Nc1nnc(C(=O)c2cnc3n(c2=O)CCCCC3)s1`, the growth is 110%.
As for `Nc1c(C(=O)Nc2ccccc2)sc2nc3c(cc12)CCC3`, the figure is 60.9%.
